Compound activity deposited in PubChem by National Center for Advancing Translational Sciences (NCATS).
Only some compounds are listed: those with a hit (about 1.6% of all), similar ones and a draw of the others.
gsp antag – antagonizes gsp, the McCune-Albright syndrome mutation | gsp-mutant cells, cAMP HTRF, 30 min | Potency, µM (top dose mostly 76.9 µM), most hits filed as inhibitors | 340,000 tested, 0.4% active; calls by dose curve; cell line not stated here;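 further: intracellular cAMP measured with PDE inhibitor Ro 20-1724 present during compound exposure; nearly all actives have a fitted effect of over 65% in size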
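HTRF cAMP measurement after 30 min RT detection following 30 min, 37C compound treatment alongside […] (added as 300 uM solution) in G418-selected cells seeded at 2000/well and grown 16–24 h.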
Coupling enz – coupling enzyme interference in Giardia aldolase counter-screen; coupling enzyme system counterscreen, AmpLite Red fluorescence; activity change, negative = inhibition, % at 58.2 µM, hits read low; 290,000 tested, 0.67% active; in the data active means activity change below about -30%
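Counterscreen of the coupled detection system alone, without aldolase: glyceraldehyde-3-phosphate coupling enzymes plus AmpLite Red readout. Compounds at 57.5 uM final, 10 min RT preincubation, 20 min RT reaction, fluorescence 525/598 nm.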
RXFP1 ag – agonists of human relaxin receptor RXFP1; HEK293T-RXFP1 cAMP TR-FRET, 30 min; response scale: percent of porcine relaxin response, buffer zero; Potency, µM (highest dose often 57.5 µM), actives largely listed as activators; 370,000 tested, 0.3% active; active means well fitted activation curve with a large enough effect; inconclusive means small, poorly fitted or top-dose-only effect; further: nearly all actives have a fitted effect of over 60% in size
Target sequence (Q9HBX9 whole entry, looked up): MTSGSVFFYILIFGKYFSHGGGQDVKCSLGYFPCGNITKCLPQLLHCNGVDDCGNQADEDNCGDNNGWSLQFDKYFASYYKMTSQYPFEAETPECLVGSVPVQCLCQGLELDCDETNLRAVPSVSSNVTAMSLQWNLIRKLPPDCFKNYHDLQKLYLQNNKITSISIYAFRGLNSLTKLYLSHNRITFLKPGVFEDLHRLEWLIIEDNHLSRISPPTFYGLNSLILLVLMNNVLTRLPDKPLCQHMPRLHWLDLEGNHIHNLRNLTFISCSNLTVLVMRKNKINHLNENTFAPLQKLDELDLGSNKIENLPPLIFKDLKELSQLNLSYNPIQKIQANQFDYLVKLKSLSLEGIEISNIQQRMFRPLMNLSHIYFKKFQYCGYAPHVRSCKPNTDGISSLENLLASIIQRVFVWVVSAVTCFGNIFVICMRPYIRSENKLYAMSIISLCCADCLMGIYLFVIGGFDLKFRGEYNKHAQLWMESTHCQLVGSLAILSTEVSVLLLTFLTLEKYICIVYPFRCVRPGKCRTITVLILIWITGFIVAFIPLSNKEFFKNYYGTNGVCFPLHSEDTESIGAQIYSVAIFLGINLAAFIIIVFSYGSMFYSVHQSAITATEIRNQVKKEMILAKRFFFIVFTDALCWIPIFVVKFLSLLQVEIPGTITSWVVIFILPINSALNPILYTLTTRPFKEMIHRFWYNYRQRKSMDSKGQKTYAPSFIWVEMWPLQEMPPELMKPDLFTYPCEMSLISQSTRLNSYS
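HEK293 cells stably expressing RXFP1, treated 30 min at 37C with compounds plus PDE4 inhibitor Ro 20174; cAMP measured by HTRF TR-FRET. Normalized to buffer and 29 nM porcine relaxin; EC50 by Hill fit.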
gsp ag – activates gsp, the McCune-Albright syndrome mutation; gsp mutant cells, cAMP HTRF, 30 min; Potency, µM (top dose mostly 76.9 µM), actives largely listed as activators; 340,000 tested, 0.13% active; AID 624287; active means well fitted activation curve with a large enough effect; inconclusive means small, poorly fitted or top-dose-only effect, or another doubt; inactive means no such curve, though single readings can be large or run the other way; cell line not stated here;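 further: phosphodiesterase inhibitor Ro 20-1724 added with compounds to block cAMP breakdown; nearly all actives have a fitted effect of over 60% in size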
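Cells in DMEM/10% FBS with G418 were pretreated with compounds in DMSO plus […] (300 uM stock) for 30 min at 37C. cAMP was measured by HTRF (cAMP-d2 plus anti-cAMP antibody-K) after 30 min at room temperature.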
RXFP1 antag – RXFP1 (human) relaxin receptor antagonism; HEK293-RXFP1, relaxin-stimulated cAMP HTRF, 30 min; stronger effect = lower value; activity change, negative = inhibition, % at 57.5 µM; 350,000 tested, 0.59% active; AID 1259400;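 active means activity change of -60% or lower, but not beyond a set lower limit; inconclusive means change between -60% and -40%, or beyond the set limit; inactive means change above -40%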
Giardia kill – Giardia lamblia killing; Giardia lamblia trophozoite viability; activity change, % at 7.66 µM, hits read low; 340,000 tested, 0.15% active; AID 540267; in the data active means activity change below about -80%; inconclusive means between about -30% and that limit;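 further: parasites exposed to compound for two days anaerobically before the ATP read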
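Trophozoites 100 cells/well + cpd; 48 hrs, 37 deg C, anaerobic. ATPLite 1-Step added, 15-30 min RT, luminescence read (ATP-based viability).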
Of the large screens only hits and unclear results are named; the others gave an inactive call; ! = a repeat was not active.

O=C(c1cc(-c2ccncc2)nc2ccc(Br)cc12)N1CCN(Cc2ccc3c(c2)OCO3)CC1	gsp antag 28.2µM
O=C1C2CC=CCC2C(=O)N1c1ccc(NCCc2ccc(O)cc2)c([N+](=O)[O-])c1 (stereo not given)	gsp antag 31.6µM
CC1Sc2ccc(S(=O)(=O)N3CCC(C(=O)NCC(C)c4ccccc4)CC3)cc2NC1=O (stereo not given)	gsp antag 28µM, gsp ag inconclusive (no result: Coupling enz)
COc1ccc(OC)c(/C=N/NC(=O)CC(=O)NCc2ccccc2)c1	Coupling enz -33
Cc1ccc(-c2nnc(N3CCN(C(=O)c4cccs4)CC3)c3ccccc23)cc1	gsp antag 44.7µM
CNc1nc2[nH]c(=O)c3c(c2s1)OC(N)=C(C#N)C3c1cccc(F)c1 (stereo not given)	Coupling enz -51 (no result: RXFP1 antag)
CC(C)[C@H](NC(=O)[C@@H](Cc1c[nH]c2ccccc12)NC(=O)[C@H](Cc1ccc(O)cc1)NC(=O)[C@@H](N)CC(=O)O)C(=O)N[C@H](Cc1c[nH]c2ccccc12)C(=O)N[C@H](Cc1c[nH]c2ccccc12)C(=O)N[C@@H](CCCCN)C(N)=O	none (no result: gsp antag, RXFP1 ag, gsp ag, RXFP1 antag, Giardia kill)
CC1=C(C#N)C(=O)N(C2CCS(=O)(=O)C2)C(=O)/C1=C\c1ccco1 (stereo not given)	Coupling enz -31 (no result: gsp antag, gsp ag, RXFP1 antag, Giardia kill)
CCOc1cc(N2CCOCC2)c(OCC)cc1NS(=O)(=O)c1ccc(Cl)s1	Coupling enz -45
COc1cc2ccccc2cc1C(=O)Nc1ccc2oc(-c3ccc(Cl)cc3)nc2c1	RXFP1 ag inconclusive (no result: gsp antag, Coupling enz, gsp ag, Giardia kill)
O=C(Nc1cccc(-c2nc3ccccc3s2)c1)C1=COCCO1	RXFP1 antag -80
COc1ccc(OC)c(-c2nnc3n2N=C(c2c(OC)cccc2OC)CS3)c1	none (no result: gsp antag, RXFP1 ag, gsp ag, RXFP1 antag, Giardia kill)
CCn1c(SCC(=O)N/N=C/C=C/c2ccco2)nnc1-c1ccc(OC)cc1	Coupling enz -39
Cc1ccc(S(=O)(=O)NCc2ccc(C(=O)NCCc3ccc(S(N)(=O)=O)cc3)cc2)cc1	none
O=C(CCCCCNc1nc(=S)[nH]c2ccccc12)NCCC1=CCCCC1	RXFP1 antag -63
O=C(Cc1ccccc1)N/N=C/c1ccc([N+](=O)[O-])s1	Giardia kill -90.9
C[C@@](Cc1ccccc1)(C(=O)O)N1C(=O)c2ccc(C(=O)O)cc2C1=O	none (no result: gsp antag, gsp ag, RXFP1 antag, Giardia kill)
CCn1c(=NC(=O)CS(=O)(=O)c2ccc(C)cc2)sc2cccc(OC)c21	gsp antag 35µM (no result: Coupling enz)
CC12CCC(=O)N1C(C(=O)N1CCN(S(=O)(=O)c3ccc(Br)cc3Cl)CC1)CS2 (stereo not given)	RXFP1 antag -66.2 (no result: Coupling enz)
O=c1c2ccccc2ncn1Cc1ccc(Cl)c(Cl)c1	none
CC(=O)NC1C(O)O[C@H](C(=O)O)[C@@H](O)[C@@H]1O (stereo not given in full)	none (no result: gsp antag, RXFP1 ag, gsp ag, RXFP1 antag, Giardia kill)
CC(C)Cn1c(N)c(C(=O)COC(=O)c2ccc(Br)cc2)c(=O)n(C)c1=O	gsp antag 35µM, gsp ag inconclusive (no result: Coupling enz, RXFP1 ag)
CCn1c(SCC(=O)N/N=C/C=C/c2ccco2)nc2ccccc21	gsp ag inconclusive
Cn1ncc(N=Cc2c(O)ccc3ccccc23)c1C(=O)N1CCOCC1	none (no result: Coupling enz, RXFP1 ag)
CC(=O)OCCn1c2nc(=O)[nH]c(=O)c-2nc2cc(C)c(C)cc21	RXFP1 ag inconclusive, gsp ag inconclusive
CCOc1ccccc1NC(=O)CSc1nc2ccccc2c2nc(CCn3cncc3C)nn12	none (no result: gsp antag, Coupling enz, gsp ag, Giardia kill)
CC(=O)O[C@H](C)OC(=O)[C@@H](C)c1ccc(-c2ccccc2)c(F)c1	none (no result: gsp antag, Coupling enz, RXFP1 ag, gsp ag, Giardia kill)
CC(C)CCNC(=O)C(CC(C)C)NC(=O)C1OC1C(=O)O (stereo not given)	none (no result: gsp antag, RXFP1 ag, gsp ag, RXFP1 antag, Giardia kill)
Cc1ncc([N+](=O)[O-])n1CC(=O)Nc1ccc(Cl)cc1	none
CCN(CC)CCC(c1cc(OC)c(OC)c(OC)c1)c1c(OC)cc(OC)c2c1OC(=O)CC2c1ccc(N(C)C)cc1 (stereo not given)	none (no result: gsp antag, RXFP1 ag, gsp ag, RXFP1 antag)
Cc1c(Cl)cccc1NC(=O)c1ccc2c(c1)nnn2C1CCCC1	none (no result: gsp antag, Coupling enz, gsp ag, RXFP1 antag, Giardia kill)
O=C(NCC(c1cccs1)N1CCOCC1)c1cc(=O)[nH]c2ccccc12 (stereo not given)	RXFP1 antag -77.1 (no result: Coupling enz)
c1ccc(CSc2nc3ncccc3[nH]2)cc1	none (no result: gsp antag, Coupling enz, gsp ag, Giardia kill)
O=C(Nc1nc(-c2ccccc2)cs1)c1ccc(N2CCOCC2)c([N+](=O)[O-])c1	gsp antag 32µM
Cc1ccc(S(=O)(=O)N2CCN(S(=O)(=O)c3ccc4c(c3)OCCCO4)CC2)cc1	none (no result: gsp antag, Coupling enz, RXFP1 ag, gsp ag, RXFP1 antag)
CC12CCC(=O)N1C(C(=O)N1CCN(S(=O)(=O)c3ccccc3F)CC1)CS2 (stereo not given)	none (no result: Coupling enz)
O=C(COC(=O)C12CC3CC(CC(O)(C3)C1)C2)NCc1ccco1	none (no result: gsp antag, Coupling enz, RXFP1 ag, gsp ag, RXFP1 antag)
Cc1ccc2c(=O)n3c(nc2c1)C(C)NC(=O)c1cccnc1-3 (stereo not given)	gsp ag 32µM (no result: gsp antag, Coupling enz, RXFP1 ag, Giardia kill)
C=C1[C@@H]2CC[C@H](C2)C1(C)C	none (no result: gsp antag, RXFP1 ag, gsp ag, RXFP1 antag, Giardia kill)
O=C(Nc1nc(-c2ccccc2)cs1)c1ccc2c(=O)n3c(nc2c1)CCCCC3	gsp antag 40µM
Cc1cc(-c2c(C)[nH]n(-c3ccc(Cl)cc3)c2=O)n[nH]1	gsp antag 40µM
Cc1ccc(N=Cc2ccc[nH]2)c(O)c1	Coupling enz -34
Cc1noc(NS(=O)(=O)c2ccc(N/C=C\C(=O)c3ccncc3)cc2)c1C	RXFP1 ag inconclusive, gsp ag 20µM
Cc1cc(S(=O)(=O)Nc2cccc([N+](=O)[O-])c2)c(C)s1	none
NC(=O)N1c2ccccc2CC(=O)c2ccccc21	Coupling enz -32! (no result: gsp ag)
Cc1cc(NS(=O)(=O)c2ccc(Nc3nc(-c4ccc(O)cc4)cs3)cc2)no1	none
FC(F)(F)c1cc(NC(=S)Nc2ccc3cc4ccccc4cc3c2)cc(C(F)(F)F)c1	none (no result: gsp antag, RXFP1 ag, gsp ag, RXFP1 antag, Giardia kill)
c1csc(CNc2ccc3c(c2)OCCO3)c1	Coupling enz -31
CC(C(=O)NCC1CCCCC1)N(C)Cc1ccc(Br)cc1 (stereo not given)	none
CC1NC(=O)c2cccnc2-n2c1nc1ccccc1c2=O (stereo not given)	gsp ag inconclusive (no result: gsp antag, Coupling enz, RXFP1 ag, Giardia kill)
CCCC(=O)OCCNc1cc(Sc2nccn2C)c2nonc2c1[N+](=O)[O-]	RXFP1 antag -81
CC(C)Cn1c(=S)[nH]c2cc(C(=O)NCc3ccccc3F)ccc2c1=O	Giardia kill inconclusive (no result: Coupling enz)
